Structures are written as SMILES. About 83,000 compounds went through this panel and 20% of them were active in at least one assay; those are over-represented in the sample as a whole.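 The test compound was applied at a single concentration to cells in 96-well plates for 48 hours, and percent growth was recorded.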 Activity calls are given as the source filed them. The calls were made as follows: active = growth percent below 10; inactive = the rest.

This is an account of results in PubChem BioAssay (NCI).

The test system of one experiment is NCI-H226 lung. Nature of the experiment: NCI-60 one-dose screen, 48 h (100 = growth as untreated, 0 = no growth, -100 = all killed). The settings on record: 10 µM unless noted.
Turning to `COc1ccc(/C=N/Nc2cc(=O)[nH]c3ccc(Cl)cc23)cc1`, the growth was 80.4% (inactive).
On to `CCCCCCN(CCCCCC)c1ccc(/C=C2/SC(=O)NC2=O)c(C)c1`, for which the growth was 104% (inactive).
Consider `CC(=O)Oc1ccccc1C(=O)N=C1[Se]CCCN1C(=O)c1ccccc1OC(C)=O`, for which the growth was -19.1% (active).
`CC(C)OC(=O)Nc1ccc(-c2nc(-c3cccc(OCCN4CCOCC4)c3)c(-c3ccnc(Br)c3)[nH]2)cc1`: the growth is 55.3% (inactive).
Same read-out and setting: the same measure for `Cc1cc2nc3ccc(N=Nc4ccc(N(C)C)cc4)cc3n(-c3ccccc3)c-2cc1=N`: -81.3% (active); for `CCCCn1c(-c2ccc(-c3nc(-c4ccc(Cl)cc4)no3)cc2)nc(-c2ccccc2)c1-c1ccccc1`: 84.2% (inactive); for `Oc1c(I)cc(I)cc1CNCCCN(Cc1ccccn1)Cc1ccccn1`: -78.4% (active).
Turning to `C/C(=N/NC(N)=S)c1sc(Nc2cccc(Cl)c2)nc1C`, the growth is 92% (inactive).
In the case of `Cc1nn(-c2ccccc2)c2c1N=c1s/c(=C\c3ccc(C(F)(F)F)cc3)c(=O)n1CN2`, the growth was 61% (inactive).
For `O=C(O)CCC(=O)Nc1nnc(-c2ccccc2)s1`, the growth was 116% (inactive).
On the same count and under the same terms, the value for `Oc1ccc(Cl)cc1Cc1cc(Cl)cc(Cl)c1O` was 90.1% (inactive); that for `O=c1c2cccc(Cl)c2sc2c(NCCCNCCO)nc3ccccc3c12` was 67.7% (inactive).
`COc1cc(C2CC(c3cccc(Br)c3)=NN2C(C)=O)cc(OC)c1OC` (stereo unspecified): the growth was 28% (inactive).
Same read-out and setting: the value for `COc1ccc(-c2nc(NN)c3c(C)nn(-c4ccc(F)cc4)c3n2)cc1` was 80% (inactive); that for `CCOC(=O)NCCc1ccccc1` was 107% (inactive).
On to `COc1ccccc1/C=C1\Oc2cc(OCCN3CCC(Cc4ccccc4)CC3)ccc2C1=O`, for which the growth is 96.9% (inactive).
Take `O=C(COc1ccc(/C=C2\Cc3ccc(Cl)cc3C2=O)cc1)Nc1nc2ccccc2s1`: the growth is 101% (inactive).
As to `CCc1cccc2c3c(sc12)C(c1ccc(F)cc1)C(C#N)=C(N)O3` (stereo unspecified), the growth was 29.1% (inactive).
As for `Cc1ccc(C(=O)N/N=C/c2cccc([N+](=O)[O-])c2)cn1`, the growth was 90% (inactive).
With `CCOC(=O)C1=C(N)Oc2c(sc3c(C)cccc23)C1c1ccc(Cl)cc1` (stereo unspecified), the growth is 32.9% (inactive).
The same measure, in the same setting: the same measure for `COc1ccc(-n2c(N)c(-c3nc4ccccc4[nH]3)cc(C#N)c2=O)cc1`: 35.3% (inactive); for `Cc1cc2nc3cc(C)c(N)cc3[n+](-c3ccccc3)c2cc1N`: 71.2% (inactive); for `COc1c(N2CC3CCCN(C(C)=O)C3C2)c(F)cc2c(=O)c(C(=O)N[C@H]3C(O)[C@@H](O)C(CO)O[C@H]3O)cn(C3CC3)c12` (stereo partly specified): 108% (inactive).
Regarding `COc1ccc(C2CC(c3ccc(Nc4nc(Nc5ccc(F)cc5)nc(Nc5ccc(Cl)cc5)n4)cc3)=NN2C(C)=O)cc1` (stereo unspecified), the growth is 97.7% (inactive).
As to `O=c1[nH][n+](-c2ccc(Br)cc2)no1`, the growth was 72.5% (inactive).
As to `O=C(CSc1nccc(Nc2ccc(S(=O)(=O)Nc3nccs3)cc2)n1)c1ccc(C(F)(F)F)cc1`, the growth was 89.2% (inactive).
For the molecule `COc1cc(C2CC(c3ccc(N(C)C)cc3)=NN2C(C)=O)cc(OC)c1OC` (stereo unspecified), the growth was 79.6% (inactive).
Still for that read-out and setting: the same measure for `COc1ccc2c(c1)c(-c1ccc(-c3cn(C)c4ccc(OC)cc34)o1)cn2C`: 82.7% (inactive).
As to `COc1ccc(CN2c3ccccc3CCc3ccccc32)cc1F`, the growth is 52.9% (inactive).
Turning to `CC(=O)N1N=C(c2ccc(Nc3nc(Nc4ccc(F)cc4)nc(Nc4ccc(Cl)cc4)n3)cc2)CC1c1ccc(Cl)cc1` (stereo unspecified), the growth is 83.8% (inactive).
Take `COc1ccc(OC)c(/C=C/c2nnc(Nc3ccccc3)o2)c1`: the growth is 89.7% (inactive).
On to `COc1cc2cc(Oc3ccc(NC(=O)Nc4ccc(Cl)c(C(F)(F)F)c4)cc3)c(C)nc2cc1OCCN1CCOCC1`, for which the growth was 34.9% (inactive).
Still for that read-out and setting: the same measure for `CCOC(=O)C1=C(N)Oc2c(sc3c(C)cccc23)C1c1ccc(F)cc1` (stereo unspecified): 9.65% (active); for `NCCCNc1nc2ccccc2c2c(=O)c3cccc(F)c3sc12`: 64.1% (inactive); for `CCc1ccc(Oc2c(-c3ccc(OCc4ccc(Cl)cc4)cc3O)n[nH]c2C(F)(F)F)cc1`: 24.8% (inactive).
In the case of `COc1ccc2sc3c(NCCCNCCO)nc4ccccc4c3c(=O)c2c1`, the growth is 98% (inactive).
Regarding `COc1nc2ccccc2cc1-c1nc2c(cnn2-c2ccc(Br)cc2)c(=O)[nH]1`, the growth was 39.7% (inactive).
On the same count and under the same terms, the value for `Cc1oc2nc[nH]c(=O)c2c1C(=O)/C=C/c1ccc(Br)cc1` was -8.79% (active).

For another experiment, the system named is NCI-H322M lung. The description is as above. The settings on record: 10 µM unless noted.
With `COc1ccc(/C=N/Nc2cc(=O)[nH]c3ccc(Cl)cc23)cc1`, the growth was 66.3% (inactive).
`CCCCCCN(CCCCCC)c1ccc(/C=C2/SC(=O)NC2=O)c(C)c1`: the growth was 87% (inactive).
In the case of `CC(=O)Oc1ccccc1C(=O)N=C1[Se]CCCN1C(=O)c1ccccc1OC(C)=O`, the growth was -5.61% (active).
Take `CC(C)OC(=O)Nc1ccc(-c2nc(-c3cccc(OCCN4CCOCC4)c3)c(-c3ccnc(Br)c3)[nH]2)cc1`: the growth was 46.5% (inactive).
Turning to `Cc1cc2nc3ccc(N=Nc4ccc(N(C)C)cc4)cc3n(-c3ccccc3)c-2cc1=N`, the growth was -96.6% (active).
On to `CCCCn1c(-c2ccc(-c3nc(-c4ccc(Cl)cc4)no3)cc2)nc(-c2ccccc2)c1-c1ccccc1`, for which the growth was 90.4% (inactive).
As to `Oc1c(I)cc(I)cc1CNCCCN(Cc1ccccn1)Cc1ccccn1`, the growth is -75.3% (active).
On the same count and under the same terms, the same measure for `C/C(=N/NC(N)=S)c1sc(Nc2cccc(Cl)c2)nc1C`: 77.9% (inactive); for `Cc1nn(-c2ccccc2)c2c1N=c1s/c(=C\c3ccc(C(F)(F)F)cc3)c(=O)n1CN2`: 75.7% (inactive); for `O=C(O)CCC(=O)Nc1nnc(-c2ccccc2)s1`: 105% (inactive).
For the molecule `Oc1ccc(Cl)cc1Cc1cc(Cl)cc(Cl)c1O`, the growth was 29.9% (inactive).
Still for that read-out and setting: the value for `O=c1c2cccc(Cl)c2sc2c(NCCCNCCO)nc3ccccc3c12` was 44% (inactive).
Same read-out and setting: the value for `COc1cc(C2CC(c3cccc(Br)c3)=NN2C(C)=O)cc(OC)c1OC` (stereo unspecified) was 33% (inactive).
In the case of `COc1ccc(-c2nc(NN)c3c(C)nn(-c4ccc(F)cc4)c3n2)cc1`, the growth is 74.6% (inactive).
Take `CCOC(=O)NCCc1ccccc1`: the growth was 93.2% (inactive).
On the same count and under the same terms, the value for `COc1ccccc1/C=C1\Oc2cc(OCCN3CCC(Cc4ccccc4)CC3)ccc2C1=O` was 85.6% (inactive); that for `O=C(COc1ccc(/C=C2\Cc3ccc(Cl)cc3C2=O)cc1)Nc1nc2ccccc2s1` was 134% (inactive).
Take `CCc1cccc2c3c(sc12)C(c1ccc(F)cc1)C(C#N)=C(N)O3` (stereo unspecified): the growth was 57.7% (inactive).
The same measure, in the same setting: the value for `Cc1ccc(C(=O)N/N=C/c2cccc([N+](=O)[O-])c2)cn1` was 97.1% (inactive); that for `CCOC(=O)C1=C(N)Oc2c(sc3c(C)cccc23)C1c1ccc(Cl)cc1` (stereo unspecified) was 47.3% (inactive); that for `COc1ccc(-n2c(N)c(-c3nc4ccccc4[nH]3)cc(C#N)c2=O)cc1` was 102% (inactive).
For the molecule `Cc1cc2nc3cc(C)c(N)cc3[n+](-c3ccccc3)c2cc1N`, the growth was 93.8% (inactive).
Turning to `COc1c(N2CC3CCCN(C(C)=O)C3C2)c(F)cc2c(=O)c(C(=O)N[C@H]3C(O)[C@@H](O)C(CO)O[C@H]3O)cn(C3CC3)c12` (stereo partly specified), the growth was 106% (inactive).
As for `COc1ccc(C2CC(c3ccc(Nc4nc(Nc5ccc(F)cc5)nc(Nc5ccc(Cl)cc5)n4)cc3)=NN2C(C)=O)cc1` (stereo unspecified), the growth is 123% (inactive).
`O=c1[nH][n+](-c2ccc(Br)cc2)no1`: the growth was 72.2% (inactive).
Consider `O=C(CSc1nccc(Nc2ccc(S(=O)(=O)Nc3nccs3)cc2)n1)c1ccc(C(F)(F)F)cc1`, for which the growth was 106% (inactive).
Take `COc1cc(C2CC(c3ccc(N(C)C)cc3)=NN2C(C)=O)cc(OC)c1OC` (stereo unspecified): the growth was 44.2% (inactive).
On to `COc1ccc2c(c1)c(-c1ccc(-c3cn(C)c4ccc(OC)cc34)o1)cn2C`, for which the growth is 95.1% (inactive).
As for `COc1ccc(CN2c3ccccc3CCc3ccccc32)cc1F`, the growth is 57.6% (inactive).
Still for that read-out and setting: the same measure for `CC(=O)N1N=C(c2ccc(Nc3nc(Nc4ccc(F)cc4)nc(Nc4ccc(Cl)cc4)n3)cc2)CC1c1ccc(Cl)cc1` (stereo unspecified): 85.3% (inactive).
With `COc1ccc(OC)c(/C=C/c2nnc(Nc3ccccc3)o2)c1`, the growth is 99.6% (inactive).
Consider `COc1cc2cc(Oc3ccc(NC(=O)Nc4ccc(Cl)c(C(F)(F)F)c4)cc3)c(C)nc2cc1OCCN1CCOCC1`, for which the growth was 61.1% (inactive).
On the same count and under the same terms, the value for `CCOC(=O)C1=C(N)Oc2c(sc3c(C)cccc23)C1c1ccc(F)cc1` (stereo unspecified) was 51.5% (inactive).
Take `NCCCNc1nc2ccccc2c2c(=O)c3cccc(F)c3sc12`: the growth is 46.8% (inactive).
For `CCc1ccc(Oc2c(-c3ccc(OCc4ccc(Cl)cc4)cc3O)n[nH]c2C(F)(F)F)cc1`, the growth was 35.3% (inactive).
For the molecule `COc1ccc2sc3c(NCCCNCCO)nc4ccccc4c3c(=O)c2c1`, the growth was 72.8% (inactive).
Consider `COc1nc2ccccc2cc1-c1nc2c(cnn2-c2ccc(Br)cc2)c(=O)[nH]1`, for which the growth is 36.5% (inactive).
Same read-out and setting: the value for `Cc1oc2nc[nH]c(=O)c2c1C(=O)/C=C/c1ccc(Br)cc1` was 2.39% (active).
